Compound activity deposited in PubChem BioAssay by National Center for Advancing Translational Sciences (NCATS).
NPR1 antag – human Npr1 receptor antagonism | P16066 | HEK293 hNpr1 GloSensor cGMP, ANP-stimulated luminescence | Potency, µM (doses to about 46.3 µM), usual class: inhibitors | actives 1.6% (n = 76,000); calls by dose curve; further: nearly all actives have a fitted effect of over 60% in size
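HEK293 cells stably expressing human Npr1 and cGMP GloSensor pGS-40F, loaded 2 h with 2% GloSensor reagent, given compound 30 min at room temperature. Luminescence read before and 20 min after 0.1 nM hNppA.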
3T3 cytotox – NIH 3T3 cell cytotoxicity; Potency, µM (doses to about 96.7 µM), hits mostly inhibitors; NIH 3T3 viability, CellTiter-Glo ATP luminescence, 48-72 h; actives 4.3% (n = 94,000); further: nearly all actives have a fitted effect of over 55% in size
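Luminescent ATP readout (CellTiter-Glo, 10 min RT) after 48 or 72 hr compound exposure of NIH 3T3 cells seeded at 400 cells/well in 1536-well format; quantitative HTS.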
HEK cytotox – HEK 293 cell cytotoxicity. HEK 293 viability, ATP luminescence (CellTiter-Glo), 48-72 h. Potency, µM (highest dose often 115 µM), hits mostly inhibitors. actives 6.6% (n = 94,000); further: nearly all actives have a fitted effect of over 60% in size
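HEK 293 cells at 250 cells/well were exposed to compounds by pintool transfer for 48 or 72 hr at 37 degree Celsius, 5% CO2. Viability was read as ATP-coupled luminescence with CellTiter-Glo after 10 min at room temperature.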
Luciferase inh – Photinus pyralis luciferase inhibition; Potency, µM (highest dose often 115 µM), actives largely listed as inhibitors; P08659; actives 2.5% (n = 76,000); purified P. pyralis luciferase, luminescence, biochemical; further: nearly all actives have a fitted effect of over 65% in size
Target sequence (P08659 whole entry, looked up): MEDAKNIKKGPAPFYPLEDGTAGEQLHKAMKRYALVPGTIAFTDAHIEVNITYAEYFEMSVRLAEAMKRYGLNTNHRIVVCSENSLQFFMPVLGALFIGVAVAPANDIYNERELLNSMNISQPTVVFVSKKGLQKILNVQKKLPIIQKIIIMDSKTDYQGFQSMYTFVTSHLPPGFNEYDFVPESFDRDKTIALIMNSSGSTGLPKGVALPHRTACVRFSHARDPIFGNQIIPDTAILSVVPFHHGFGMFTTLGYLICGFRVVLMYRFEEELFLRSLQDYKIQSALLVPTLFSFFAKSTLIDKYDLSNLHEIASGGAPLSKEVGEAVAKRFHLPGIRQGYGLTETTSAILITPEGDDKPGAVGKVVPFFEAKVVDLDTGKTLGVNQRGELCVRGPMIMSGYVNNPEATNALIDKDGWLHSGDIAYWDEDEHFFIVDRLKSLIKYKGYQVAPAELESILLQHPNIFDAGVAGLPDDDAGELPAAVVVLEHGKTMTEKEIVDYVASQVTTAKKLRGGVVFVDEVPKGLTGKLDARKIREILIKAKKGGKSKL
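Biochemical qHTS: compound (6-point titration) added to 10uM D-luciferin plus 10uM ATP in Tris acetate pH 7.5 buffer with Mg, Tween-20 and BSA, then purified enzyme at 10nM; light output imaged.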
Of the large screens only hits and unclear results are named; the others gave an inactive call. Only some compounds are listed: those with a hit (about 11% of all), similar ones and a draw of the others. Unless noted, the call rests on the fitted dose curve; in most records, active means well fitted curve in the direction sought with a large enough effect; inconclusive means small, poorly fitted or top-dose-only effect, or another doubt; inactive means no such curve, though single readings can be large; an effect the other way counts as inactive or inconclusive.

O=C(NC1CCCN(CCn2nc3n(c2=O)CCCC3)C1)c1ccc(Cl)nc1 (centres undefined)	none (no result: NPR1 antag, Luciferase inh)
Clc1ccc(-c2cnc([C@@H]3COCCN3Cc3ccccc3)[nH]2)s1	NPR1 antag inconclusive, 3T3 cytotox 79µM, HEK cytotox 100µM
Cc1ccc(-c2noc([C@@H]3C[C@H](NS(=O)(=O)Cc4ccccc4)CN3C)n2)cc1	3T3 cytotox 79µM, HEK cytotox 100µM
COc1ccc(N2CC3CCC(C2)N3Cc2cccc(-c3cccnc3)c2)cc1	3T3 cytotox inconclusive, HEK cytotox 39.8µM (no result: NPR1 antag, Luciferase inh)
O=C1CC(c2ccccc2)N(C(=O)CNC(=O)c2nccc3ccccc23)CCCCCCN1 (centres undefined)	3T3 cytotox inconclusive, HEK cytotox inconclusive
Cn1cc(-c2cc(-c3ccncc3)c3cncn3c2)cn1	3T3 cytotox 40µM, HEK cytotox inconclusive
Cc1nc2cnccn2c1C(=O)NC1CCCCC1	none (no result: NPR1 antag, Luciferase inh)
COCCNc1ncc(-c2ccccc2)c2c1OCC2	3T3 cytotox inconclusive, HEK cytotox inconclusive, Luciferase inh 28µM
Cc1ccc(C2Cn3cnc(C(=O)N4CCC(C(=O)NCc5ccccc5)CC4)c3CO2)cc1 (centres undefined)	HEK cytotox inconclusive, Luciferase inh 40µM
COC(=O)CNC(=O)c1cn2cc(-c3ccccc3)sc2n1	3T3 cytotox inconclusive (no result: NPR1 antag, Luciferase inh)
COc1ccc(C(=O)Nc2cc(C3CC3)nn2-c2ccccc2)cc1	none (no result: NPR1 antag, Luciferase inh)
O=C(NCc1ccc(F)cc1F)C1CCN(C(=O)c2ncn3c2COC(c2ccc(F)cc2)C3)CC1 (centres undefined)	Luciferase inh inconclusive
COc1ccc(-c2ccc3c(n2)CN(Cc2ccccc2F)C(=O)CO3)cc1OC	3T3 cytotox 25µM, HEK cytotox 50µM
O=C1NC(=NC2CCCCC2)C2(CCN(Cc3cccnc3)C2)N1c1cc(F)cc(F)c1 (centres undefined)	3T3 cytotox 35.5µM (no result: NPR1 antag, Luciferase inh)
O=[S+]([O-])(NC1CCN(Cc2cccc(-c3ccc(F)c(F)c3)c2)CC1)c1cccs1	3T3 cytotox inconclusive, HEK cytotox 35µM (no result: NPR1 antag, Luciferase inh)
COc1cccc(C(=O)N2CCC3(CC2)Cc2ccccc2NC3=O)c1	3T3 cytotox 35µM, HEK cytotox 45µM
COc1ccc(-c2noc([C@@H]3C[C@H](NS(=O)(=O)c4ccc(C)cc4)CN3C)n2)cc1	3T3 cytotox inconclusive, HEK cytotox inconclusive
Cc1ccnc(NC(=O)C2c3ccccc3C(=O)N(CC(C)C)C23CCCC3)c1 (centres undefined)	3T3 cytotox inconclusive, HEK cytotox inconclusive
O=C(NC1CCCCCC1)C1CCCN(c2ccnc3ccnn23)C1 (centres undefined)	3T3 cytotox inconclusive, HEK cytotox 79µM (no result: NPR1 antag, Luciferase inh)
Cc1ccc(C(=O)NC2CCN(Cc3cccc(-c4cccc(C)c4)c3)CC2)cc1	3T3 cytotox 32µM, HEK cytotox 40µM (no result: NPR1 antag, Luciferase inh)
Cc1csc(Nc2ccc3c(n2)CN(Cc2ccccc2C)C(=O)CO3)n1	NPR1 antag inconclusive, 3T3 cytotox 25µM, HEK cytotox 25µM
COc1ccc(-c2cc(-c3ccc(F)cc3)cn3cncc23)cc1	3T3 cytotox inconclusive, HEK cytotox 100µM, Luciferase inh inconclusive
O=C(CN1C(=O)CCC1=O)N1CCC(CCOc2ccccc2F)C1 (centres undefined)	NPR1 antag inconclusive, HEK cytotox 44.7µM
COc1ccc(CN2CCC3(CC2)CC(C(C)C)=NO3)cc1	3T3 cytotox inconclusive, HEK cytotox inconclusive
COCCNC(=O)c1ccc(OC2CCN(Cc3ncc[nH]3)CC2)c(Cl)c1	none
CS(=O)(=O)N1CC2(CCN(CC3CC3)CC2)Cc2ccccc21	none (no result: NPR1 antag, Luciferase inh)
Cc1ccc(-c2cccc(CN3CCCC(NC(=O)c4cccc(Cl)c4)C3)c2)cc1Cl (centres undefined)	none (no result: NPR1 antag, Luciferase inh)
COc1ccc2c(c1)C(COCc1ccccc1)=CC(C)(C)CO2	HEK cytotox inconclusive (no result: NPR1 antag, Luciferase inh)
CN1Cc2ccc(NCc3ccccc3)nc2C(C)(C(=O)Nc2ccccc2)C1 (centres undefined)	3T3 cytotox 45µM, HEK cytotox 63µM
CC1=C[C@@H](CNCc2ccncc2)[C@H](C(C)C)C[C@H]1Cc1nnc(-c2ccc([N+](=O)[O-])cc2)o1	3T3 cytotox inconclusive, HEK cytotox 40µM
COc1ccc(C(=O)N2CCN(c3ccc4nnc(C5CC5)n4n3)CC2)cc1	3T3 cytotox inconclusive (no result: NPR1 antag, Luciferase inh)
COc1ccccc1Nc1cnc2ccc(-c3ccccc3OC)nn12	3T3 cytotox inconclusive, HEK cytotox inconclusive
